The values below come from PubChem BioAssay.

Records with an inconclusive call do not appear. For some assays here: Measured potencies and affinities stand elsewhere. Activity calls are given as the source filed them. Unless noted, the rule behind the calls is not given here.

The target of experiment [1] is ATP-dependent translocase ABCB1 (Homo sapiens) (UniProt P08183). Description: MDR1 (ABCB1) efflux transporter inhibition, cell-based (AID 377; in the data active = fluorescence slope change above about 50%). The conditions noted are these: MDR1-expressing cells, fluorescent substrate accumulation slope; stronger effect = higher value; concentration not given here.
A short description of experiment [2]: polyglutamine-triggered caspase-3 activation inhibitors, cell-based (AID 1583). The following applies: polyglutamine-induced caspase-3 activation, cell assay; stronger effect = higher value;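 tested at 10 µM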.
Experiment [3] can be described thus: suppressors of polyQ aggregation in yeast, 75Q-TubU reporter (AID 1593). The conditions noted are these: Yeast 75Q polyglutamine aggregation reporter.
The nature of experiment [4]: rescue of polyQ-huntingtin neuronal dysfunction in worms, whole organism, C. elegans mechanosensory neurons, N-terminal huntingtin (AID 1599). The conditions noted are these: touch response, stronger effect = higher value.
Experiment [5] is described as follows: inhibitors of mitochondrial cytochrome c release, biochemical, purified mitochondria (AID 1603).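 Note: mouse liver mitochondria challenged with calcium chloride; signal normalized to the plate average as 100%.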 The following applies: stronger effect = lower value.
Experiment [6] in a line: inhibitors of polyQ protein aggregation (AID 1604). The conditions noted are these: polyglutamine-induced protein aggregation inhibition assay; stronger effect = higher value; tested at 2.5 µM.
Experiment [7] is described as follows: enhancers of glutamate uptake in motor neurons, MN-1 cell line (AID 1612).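 Note: tested at 1 µM final; 0% = mean of DMSO vehicle wells on each plate; positive means more glutamate uptake than control and negative means less.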 The conditions noted are these: MN-1 motor neuron cells, stronger effect = higher value.
Experiment [8] in a line: suppressors of polyglutamine aggregation in yeast, 75Q-TubH (AID 1616). The conditions noted are these: S. cerevisiae 75Q-TubH polyglutamine aggregation suppression; stronger effect = higher value.
Experiment [9] in a line: circadian clock period modulators, cell-based, LOPAC library, luminescence reporter (AID 2774).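 Note: values are relative to mean of DMSO wells on each plate.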 The following applies: circadian reporter cells, at 7 µM, actives lie on both sides.
Experiment [10] can be described thus: hESC survival regulators, cell-based (AID 493140).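 Note: cells exposed to compounds for four days before counting.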 The conditions noted are these: human embryonic stem cell survival screen; stronger effect = higher value.
The nature of experiment [11]: HepG2 cytotoxicity, primary screen, cytotoxicity control for P. falciparum antimalarial project, cell-based, ATP luminescence (AID 2303;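 active = inhibition above 50%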;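 note: 0% = DMSO wells and 100% = digitonin-killed cells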). The conditions noted are these: HepG2 viability, 24-48 h, at 10 µM, stronger effect = higher value.
In experiment [12] the target is L-lactate dehydrogenase (Plasmodium falciparum (isolate CDC / Honduras)) (UniProt Q27743). Description: PfLDH activity inhibition – cell lysate, 3D7 strain, counter-screen for P. falciparum growth inhibition project (AID 2304).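 Note: 0% = vehicle and 100% = reference inhibitor.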 The following applies: P. falciparum 3D7 crude extract, LDH APAD/NBT absorbance; at 2 µM; stronger effect = higher value.
A short description of experiment [13]: inhibition of 3D7 malaria parasite growth – strain 3D7 (AID 2306).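 Note: 0% = DMSO wells and 100% = chloroquine plus artemisinin control wells.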 The conditions noted are these: P. falciparum 3D7 erythrocytic growth, LDH absorbance, 72 h; at 2 µM; stronger effect = higher value.

ATP-dependent translocase ABCB1 (Homo sapiens), sequence (P08183 whole entry, looked up): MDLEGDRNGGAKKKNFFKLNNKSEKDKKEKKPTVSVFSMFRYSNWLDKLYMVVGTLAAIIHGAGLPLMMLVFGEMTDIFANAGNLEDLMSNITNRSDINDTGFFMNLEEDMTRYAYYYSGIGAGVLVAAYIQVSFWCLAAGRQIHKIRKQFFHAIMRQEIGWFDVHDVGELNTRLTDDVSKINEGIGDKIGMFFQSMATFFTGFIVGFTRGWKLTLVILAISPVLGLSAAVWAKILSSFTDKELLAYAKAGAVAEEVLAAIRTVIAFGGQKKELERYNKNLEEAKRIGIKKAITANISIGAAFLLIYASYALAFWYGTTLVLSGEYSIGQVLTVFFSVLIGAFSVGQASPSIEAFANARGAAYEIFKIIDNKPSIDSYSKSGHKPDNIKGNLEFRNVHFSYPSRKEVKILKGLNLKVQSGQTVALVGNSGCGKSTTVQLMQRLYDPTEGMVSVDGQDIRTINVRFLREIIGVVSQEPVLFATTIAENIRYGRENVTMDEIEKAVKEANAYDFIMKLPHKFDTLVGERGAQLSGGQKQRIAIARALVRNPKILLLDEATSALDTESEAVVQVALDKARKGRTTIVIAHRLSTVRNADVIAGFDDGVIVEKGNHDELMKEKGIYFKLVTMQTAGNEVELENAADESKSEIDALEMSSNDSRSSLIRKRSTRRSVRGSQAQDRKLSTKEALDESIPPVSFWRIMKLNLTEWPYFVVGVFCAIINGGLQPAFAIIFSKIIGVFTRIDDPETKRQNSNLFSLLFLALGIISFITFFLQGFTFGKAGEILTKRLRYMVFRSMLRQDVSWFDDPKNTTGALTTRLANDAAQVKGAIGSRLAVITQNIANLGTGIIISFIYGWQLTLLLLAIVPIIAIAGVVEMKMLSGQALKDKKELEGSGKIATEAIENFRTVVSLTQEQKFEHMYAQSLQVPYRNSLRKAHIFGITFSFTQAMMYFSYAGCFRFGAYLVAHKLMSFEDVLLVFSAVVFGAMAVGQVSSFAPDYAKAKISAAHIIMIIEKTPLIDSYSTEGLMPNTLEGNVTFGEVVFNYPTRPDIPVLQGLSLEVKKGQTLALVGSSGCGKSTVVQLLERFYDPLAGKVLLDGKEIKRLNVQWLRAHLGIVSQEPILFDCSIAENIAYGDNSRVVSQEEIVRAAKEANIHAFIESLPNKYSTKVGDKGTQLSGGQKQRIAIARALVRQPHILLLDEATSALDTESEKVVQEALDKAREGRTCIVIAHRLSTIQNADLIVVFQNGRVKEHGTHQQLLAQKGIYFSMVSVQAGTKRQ
L-lactate dehydrogenase (Plasmodium falciparum (isolate CDC / Honduras)), sequence (Q27743 whole entry, looked up): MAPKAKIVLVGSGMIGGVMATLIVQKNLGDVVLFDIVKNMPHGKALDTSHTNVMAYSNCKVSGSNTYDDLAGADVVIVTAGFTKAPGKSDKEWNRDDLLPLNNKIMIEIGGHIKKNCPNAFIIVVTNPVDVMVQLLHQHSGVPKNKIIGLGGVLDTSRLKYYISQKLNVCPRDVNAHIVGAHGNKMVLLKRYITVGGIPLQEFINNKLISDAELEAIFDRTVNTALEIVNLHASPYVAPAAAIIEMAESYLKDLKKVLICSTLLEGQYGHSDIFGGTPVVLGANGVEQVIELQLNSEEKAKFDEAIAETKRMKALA

Consider `Fc1ccc(C(c2ccc(F)cc2)N2CCN(C/C=C/c3ccccc3)CC2)cc1`, for which the fluorescence slope change in experiment [1] is 70.9% (active). The inhibition – broadly, the change of the read-out against control, counted positive when it falls – in [2] is 11.9%. In experiment [3], this compound gave a score of 0.72. Further, in experiment [4], the rescue above control worked out at 11.5. The cytochrome c release ratio in [5] was found to be 1.24. Besides, in experiment [6], the inhibition of aggregation came to 27%. Moreover, the glutamate uptake change in experiment [7] was 9.47%. This compound showed an aggregation suppression score in experiment [8] of 1.1. Further, in experiment [9], the period change was -0.2 h (inactive). In experiment [10], the survival was 3.67 (inactive).

Consider `CN(Cc1cnc2nc(N)nc(N)c2n1)c1ccc(C(=O)N[C@@H](CCC(=O)O)C(=O)O)cc1`, for which the inhibition in experiment [2] was 25.6%; in experiment [11] it was -2% (inactive); in experiment [12], 1% (inactive). In addition, the score in experiment [3] came to 0.69. This compound came in with a rescue above control in experiment [4] of -10.9. Besides, in experiment [5], the cytochrome c release ratio stood at 1.08. In experiment [6], this compound returned an inhibition of aggregation of 74.6%. In experiment [7], the glutamate uptake change came out at 10.9%. The compound further came in with an aggregation suppression score in experiment [8] of 0.131. In experiment [13], the growth inhibition was 91% (active). For the same compound, in experiment [9], the period change was 0.835 h (inactive). Moreover, the survival in experiment [10] is 39.6 (inactive).

`Clc1ccccc1C(c1ccccc1)(c1ccccc1)n1ccnc1`: the fluorescence slope change in experiment [1] is 67.9% (active). In experiment [2], the inhibition is 60.7%. This compound showed a score in experiment [3] of 0.26. Moreover, the rescue above control in [4] is -7. The cytochrome c release ratio in experiment [5] came to 4.6. In experiment [6], this compound showed an inhibition of aggregation of 41.7%. Besides, in experiment [7], the glutamate uptake change is -22.9%. In experiment [8], this compound showed an aggregation suppression score of 0.0931. In addition, the period change in experiment [9] is 0.01 h (inactive). Also, in [10], the survival was 29.8 (inactive).

In the case of `O=C(OCC(O)CO)c1ccccc1Nc1ccnc2cc(Cl)ccc12` (stereo unspecified), the fluorescence slope change in experiment [1] is 88.6% (active). The inhibition in experiment [2] is 18.5%. In experiment [3], this compound registered a score of 1.22. In experiment [4], this compound yielded a rescue above control of -8.14. For the same compound, the cytochrome c release ratio in experiment [5] was found to be 1.02. The compound also had an inhibition of aggregation in experiment [6] of 23.8%. Further, the glutamate uptake change in [7] was determined as 4.05%. The compound further had an aggregation suppression score in experiment [8] of 0.893. Further, the survival in [10] is 17.9 (inactive).

`COC(=O)Nc1nc2ccc(Sc3ccccc3)cc2[nH]1`: in experiment [1], the fluorescence slope change was 52.1% (active). Besides, in experiment [2], the inhibition amounted to 20.4%. Besides, the score in experiment [3] turned out to be 0.64. For the same compound, in experiment [4], the rescue above control was -1.52. Further, in experiment [5], the cytochrome c release ratio is 0.87. Further, the inhibition of aggregation in experiment [6] stood at 6.35%. Besides, the glutamate uptake change in experiment [7] is -41.7%. The compound also yielded an aggregation suppression score in experiment [8] of 0.129. Besides, the survival in experiment [10] is 0.833 (inactive).

For the compound `Nc1ccc(N=Nc2ccccc2)c(N)n1`, the inhibition in experiment [2] is 8.8%. The score in experiment [3] amounted to 1.35. In [4], this compound yielded a rescue above control of -1.41. Further, in experiment [5], the cytochrome c release ratio came out at 0.66. Moreover, the inhibition of aggregation in experiment [6] is 65.5%. Moreover, the glutamate uptake change in experiment [7] was -9.75%. The same compound registered an aggregation suppression score in experiment [8] of 1.49. In addition, the survival in experiment [10] is 4 (inactive).

As to `CN(C)CCCN1c2ccccc2Sc2ccccc21`, in experiment [2], the inhibition is -14.3%. The score in experiment [3] stood at 1.56. Moreover, in experiment [4], the rescue above control was 23.4. In addition, the cytochrome c release ratio in experiment [5] is 1.27. In addition, the inhibition of aggregation in experiment [6] turned out to be 23.9%. Besides, the glutamate uptake change in experiment [7] came out at 20.4%. In addition, the aggregation suppression score in [8] worked out at 1.03. The period change in [9] is -0.355 h (inactive). Further, in [10], the survival is 1.08 (inactive).

As for `CN1CCN(CCCN2c3ccccc3Sc3ccc(Cl)cc32)CC1`, in experiment [1], the fluorescence slope change was 65.3% (active). Besides, in experiment [2], the inhibition worked out at 88.9%. The same compound registered a score in [3] of 1.36. The compound also had a rescue above control in experiment [4] of 0. The cytochrome c release ratio in [5] amounted to 2.91. In experiment [6], this compound returned an inhibition of aggregation of 74.6%. In addition, the glutamate uptake change in [7] turned out to be 0%. For the same compound, the aggregation suppression score in [8] came out at 1.34. For the same compound, the period change in experiment [9] was 0.055 h (inactive). Moreover, the survival in experiment [10] is 1.75 (inactive).

`CCN(CC)CCOC(=O)C(c1ccccc1)C1CCCCC1` (stereo unspecified): the fluorescence slope change in experiment [1] is 89.7% (active). Also, the inhibition in experiment [2] stood at 14.6%. Moreover, the score in experiment [3] was 1.92. For the same compound, in [4], the rescue above control turned out to be 0.94. Also, the cytochrome c release ratio in [5] stood at 1.03. The inhibition of aggregation in [6] was found to be 6.35%. Further, in experiment [7], the glutamate uptake change is 1.54%. This compound also registered an aggregation suppression score in experiment [8] of 1.17. Besides, the survival in experiment [10] was 3.67 (inactive).
